# The antibiotic and cytotoxicity screens of Wong et al. (2023)
# Hit rate of the full screen: of about 39,000 compounds, about 3,300 (8.5%) were called active. The sample holds actives, similar compounds and a random draw of the others, so the mix is not that of the screen.
# Test system: HepG2
# Test: cytotoxicity call (relative viability < 0.9)
# Details: 10 µM
row,Compound,cytotoxicity call
1,CNC(=O)Nc1ccc(-c2nc(N3C[C@H]4CC[C@@H](C3)O4)c3cnn(C4CCC5(CC4)OCCO5)c3n2)cc1,inactive
2,CN1C(=O)c2cc(NC(=O)c3ccc(F)cc3)ccc2OC[C@H]2O[C@@H](CC(=O)N3CCOCC3)CC[C@H]21,inactive
3,O=C(N[C@@H](c1ccccc1)c1ccc2ccccc2n1)C1CCN(CCOc2ccc(Cl)cc2Cl)CC1,inactive
4,C[C@@H]1CN([C@H](C)CO)C(=O)c2cc(NC(=O)NC3CCCCC3)ccc2O[C@@H](C)CCCCO[C@@H]1CN(C)C(=O)NC1CCCCC1,inactive
5,CN1CC(=O)NC1=O,inactive
6,C[C@@H]1CN([C@@H](C)CO)C(=O)c2cc(NC(=O)Cn3cnnn3)ccc2O[C@H]1CN(C)Cc1ccc(C(=O)Nc2ccccc2N)cc1,inactive
7,COCC(=O)Nc1ccc2c(c1)OC[C@@H](C)N(C(=O)c1ccccc1F)C[C@@H](C)[C@H](OC)CN(C)C2=O,inactive
8,C[C@H](CO)N1C[C@H](C)[C@@H](CN(C)S(=O)(=O)c2cn(C)cn2)Oc2c(NC(=O)Cc3ccccc3)cccc2C1=O,inactive
9,C[C@H]1CCCCO[C@H](CN(C)Cc2ccc(C(F)(F)F)cc2)[C@@H](C)CN([C@@H](C)CO)C(=O)c2cc(NS(=O)(=O)c3cccs3)ccc2O1,inactive
10,C[C@@H]1CN([C@@H](C)CO)C(=O)Cc2cc(NC(=O)c3ccncc3)ccc2O[C@H]1CN(C)S(C)(=O)=O,inactive
11,C[C@@H]1CN([C@@H](C)CO)S(=O)(=O)c2ccc(-c3ccncc3)cc2O[C@@H]1CN(C)S(=O)(=O)c1ccccc1F,inactive
12,C[C@@H]1CN([C@H](C)CO)C(=O)c2cc(NC(=O)Nc3cccc4ccccc34)ccc2O[C@H]1CN(C)Cc1ccccc1,inactive
13,Cc1noc(C)c1NC(=O)Nc1ccc2c(c1)C(=O)N([C@H](C)CO)C[C@H](C)[C@H](CN(C)C(=O)C1CCCCC1)OCCCC[C@@H](C)O2,inactive
14,C[C@@H]1CN([C@@H](C)CO)C(=O)c2cccc(NC(=O)c3cnccn3)c2O[C@H]1CN(C)S(=O)(=O)c1cccs1,inactive
15,C[C@H](CO)N1C[C@H](C)[C@H](CN(C)Cc2ccc(C(=O)Nc3ccccc3N)cc2)Oc2ccc(NS(=O)(=O)c3ccc(Cl)cc3)cc2C1=O,inactive
16,C[C@@H]1CN([C@H](C)CO)C(=O)c2cc(NC(=O)c3ccccc3)ccc2O[C@@H](C)CCCCO[C@H]1CN(C)Cc1ccccc1,active
17,COc1ccc([Si](C)(C)[C@H]2[C@H](CCO)O[C@@]3(C(=O)N(Cc4cccc(N5C(=O)c6cccc7cccc5c67)c4)c4ccccc43)[C@@H]2C)cc1,active
18,COc1ccc(C[C@H]2c3cc(OC)c(OC)cc3CC[N@+]2(C)CCC(=O)OCCCCCOC(=O)CC[N@+]2(C)CCc3cc(OC)c(OC)cc3[C@@H]2Cc2ccc(OC)c(OC)c2)cc1OC,inactive
19,C[C@@H]1CCCCO[C@@H](CN(C)S(=O)(=O)c2ccc(Cl)cc2)[C@@H](C)CN([C@@H](C)CO)C(=O)c2cc(NC(=O)NC3CCCCC3)ccc2O1,active
20,CCCNC(=O)N1C[C@H](O)COC[C@@H]2O[C@H](CC(=O)NCCCN3CCOCC3)CC[C@H]21,inactive
21,Cc1ccc(S(=O)(=O)N(C)C[C@@H]2Oc3c(NC(=O)Nc4cccc5ccccc45)cccc3C(=O)N([C@@H](C)CO)C[C@H]2C)cc1,inactive
22,C[C@@H]1CN([C@@H](C)CO)C(=O)c2cc(NC(=O)Cc3ccccc3)ccc2O[C@@H](C)CCCCO[C@H]1CN(C)CC1CCCCC1,active
23,C[C@H]1CN([C@@H](C)CO)C(=O)c2cccc(NS(=O)(=O)c3ccc(Cl)cc3)c2O[C@H]1CN(C)Cc1ccc(Cl)c(Cl)c1,inactive

row,Compound,cytotoxicity call
1,N=C(N)NCCCCN.O=S(=O)(O)O,inactive
2,CCc1nc(C(N)=O)c(Nc2ccc(N3CCC(N4CCN(C)CC4)CC3)c(OC)c2)nc1NC1CCOCC1,active
3,COc1ccc(S(=O)(=O)N(C)C[C@H]2OCCCC[C@@H](C)Oc3ccc(NC(=O)Nc4ccc(C(F)(F)F)cc4)cc3C(=O)N([C@@H](C)CO)C[C@H]2C)cc1,active
4,COc1ccc(S(=O)(=O)Nc2ccc3c(c2)C(=O)N([C@@H](C)CO)C[C@H](C)[C@@H](CN(C)Cc2ccc(C(F)(F)F)cc2)OCCCC[C@H](C)O3)cc1,inactive
5,O=C(Cc1ccncc1)Nc1ccc2c(c1)[C@@H]1C[C@H](CC(=O)N3CCc4ccccc4C3)O[C@H](CO)[C@@H]1O2,inactive
6,COc1ccc(S(=O)(=O)Nc2ccc3c(c2)C(=O)N([C@@H](C)CO)C[C@@H](C)[C@H](CN(C)S(=O)(=O)c2ccc(OC)cc2)O3)cc1,inactive
7,CC1(C)S[C@H]2[C@@H](NC(=O)[C@@H](NC(=O)N3CCN(S(C)(=O)=O)C3=O)c3ccccc3)C(=O)N2[C@@H]1C(=O)O,inactive
8,C[C@@H]1CN([C@H](C)CO)C(=O)c2cccc(NC(=O)NC3CCCCC3)c2O[C@H]1CN(C)C(=O)Nc1ccc(C(F)(F)F)cc1,active
9,C[C@H](CO)N1C[C@H](C)[C@@H](CN(C)C(=O)Nc2cccc3ccccc23)Oc2ccc(NC(=O)Cc3ccccc3)cc2CC1=O,inactive
10,CO[C@H](C(=O)N(C)C[C@H]1OCc2ccccc2-c2c(n(C)c3ccccc23)C(=O)N([C@@H](C)CO)C[C@@H]1C)c1ccccc1,inactive
11,C[C@H](CO)N1C[C@H](C)[C@H](CN(C)S(=O)(=O)c2cccs2)Oc2ccc(NC(=O)Cn3cnnn3)cc2CC1=O,inactive
12,CCCN(C)C[C@@H]1OCCCC[C@@H](C)Oc2ccc(NS(=O)(=O)c3cn(C)cn3)cc2C(=O)N([C@H](C)CO)C[C@@H]1C,inactive
13,C[C@@H]1CN([C@@H](C)CO)C(=O)c2cc(NC(=O)Nc3ccc4c(c3)OCO4)ccc2O[C@H]1CN(C)Cc1ccc(Cl)c(Cl)c1,active
14,Cc1noc(C)c1NC(=O)Nc1ccc2c(c1)CC(=O)N([C@H](C)CO)C[C@H](C)[C@H](CN(C)CC1CC1)O2,inactive
15,Cc1ccccc1S(=O)(=O)N1C[C@@H](O)COC[C@@H]2O[C@@H](CC(=O)N3CCOCC3)CC[C@H]21,inactive
16,C[C@@H]1CN([C@@H](C)CO)C(=O)c2cc(NS(=O)(=O)c3ccc(Cl)cc3)ccc2O[C@H]1CN(C)Cc1ccc(-c2ccccc2)cc1,inactive
17,COc1ccc(NC(=O)Nc2ccc3c(c2)CC(=O)N([C@H](C)CO)C[C@H](C)[C@H](CN(C)CC2CCCCC2)O3)cc1,inactive
18,C[C@H](CO)N1C[C@H](C)[C@H](CN(C)Cc2cccc(C(F)(F)F)c2)Oc2ncc(-c3ccccc3)cc2C1=O,inactive
19,CCCCN(CCCC)CCCOC(=O)c1ccc(N)cc1.O=S(=O)(O)O,inactive
20,C=CCOC(=O)O[C@H]1[C@@H](OC)O[C@H](COC(=O)NCCCCCC(=O)NO)[C@H]2OC(=O)[C@@H](Cc3cccc(Br)c3)C/C=C/C[C@H](Cc3ccccc3)C(=O)O[C@H]12,inactive
21,C[C@H](CO)N1C[C@H](C)[C@H](CN(C)S(=O)(=O)c2ccc(F)cc2)Oc2ccc(NC(=O)c3ccncc3)cc2CC1=O,inactive
22,COc1ccc(S(=O)(=O)N(C)C[C@@H]2OCCCC[C@H](C)Oc3ccc(NC(=O)NC4CCCCC4)cc3C(=O)N([C@@H](C)CO)C[C@H]2C)cc1,inactive
23,COC(=O)[C@@]12O[C@@H]1[C@H](O[C@@H]1O[C@H](CO)[C@@H](O)[C@H](O)[C@H]1O)C[C@H]1[C@]3(C)C[C@@H](c4ccoc4)OC(=O)[C@H]3CC[C@]12C,active
